Source: PubChem (National Center for Advancing Translational Sciences (NCATS))
KB-V1 MDR tox: qHTS assay for MDR1-selective chemotherapeutics: Primary screen using the drug-selected MDR subline cells KB-V1 | KB-V1 MDR cells viability, CellTiter-Glo, 72 h | Potency, µM (top dose mostly 46.1 µM), actives largely listed as cytotoxic | 3.4% of 400,000 active | AID 1347076, 2019; further: on the % scale 0 is the no-effect control and ±100 the full control effect; nearly all actives have a fitted effect of over 60% in size
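Cytotoxicity via CellTiter-Glo luminescence after 72 h compound exposure at 37 degrees C. Cells: drug-selected KB-V1 line, DMEM phenol-red free plus 10% FBS. Compounds tested at multiple concentrations; normalized data fitted to concentration-effect curves.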
PINK1 expr mod: A Quantitative High throughput Screen to Identify Chemical Modulators of PINK1 Expression. PINK1 immunofluorescence, high-content cytometry, 24 h. 0.2% of 410,000 active. Potency, µM (top dose mostly 76.6 µM), for the others: at the top dose activation (PINK1 increase), actives largely listed as activators; active means well fitted activation curve with a large enough effect; inconclusive means small, poorly fitted or top-dose-only effect; cell line not stated here; further: % of control where 0% means no effect; nearly all actives have a fitted effect of over 65% in size
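PINK1 protein, normally rapidly degraded, was detected by immunofluorescence after 24 hour compound treatment of a stable cell line. Titration data (5 concentrations) came from laser-scanning cytometry, with CCCP-treated wells as controls.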
12-LOX inh: Primary qHTS assay for inhibitors of human arachidonate 12S-lipoxygenase (ALOX12): Round 2. 1.1% of 580,000 active. Potency, µM (titrated, usually from 108 µM), without a hit: at the top dose activity change, negative = inhibition, most hits filed as inhibitors. purified 12hLO, xylenol orange hydroperoxide absorbance. AID 1671190, 2021. Polyunsaturated fatty acid lipoxygenase ALOX12 (Homo sapiens), P18054; further: on the % scale 0 is the no-effect control and ±100 the full control effect
Target sequence (P18054 whole entry, looked up): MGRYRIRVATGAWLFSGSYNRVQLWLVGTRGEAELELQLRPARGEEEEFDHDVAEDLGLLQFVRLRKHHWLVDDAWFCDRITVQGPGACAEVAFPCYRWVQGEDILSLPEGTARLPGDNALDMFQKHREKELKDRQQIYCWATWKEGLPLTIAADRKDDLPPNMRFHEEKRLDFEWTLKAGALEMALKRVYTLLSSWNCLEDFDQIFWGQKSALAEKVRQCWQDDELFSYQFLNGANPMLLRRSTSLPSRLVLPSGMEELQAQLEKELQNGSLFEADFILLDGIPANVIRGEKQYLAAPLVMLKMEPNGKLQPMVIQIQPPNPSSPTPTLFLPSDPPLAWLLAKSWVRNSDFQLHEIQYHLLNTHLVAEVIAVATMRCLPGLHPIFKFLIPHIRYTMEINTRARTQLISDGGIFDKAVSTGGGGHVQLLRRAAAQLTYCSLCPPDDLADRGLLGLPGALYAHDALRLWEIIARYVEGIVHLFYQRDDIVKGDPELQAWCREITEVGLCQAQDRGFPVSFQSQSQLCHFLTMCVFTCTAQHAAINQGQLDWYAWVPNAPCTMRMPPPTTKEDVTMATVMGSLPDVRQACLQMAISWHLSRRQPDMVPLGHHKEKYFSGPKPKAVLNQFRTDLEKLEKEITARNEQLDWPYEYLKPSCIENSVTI
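Purified human 12hLO at 150 nM in 25 mM Hepes, 0.01% Triton X-100, pH 7.0, preincubated 15 min at room temperature with compound. Reaction started with 40 uM arachidonic acid, 30 min at room temperature. Hydroperoxide measured by Fe-xylenol orange, 573/405 nm absorbance ratio.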
SW480 rereplic: A quantitative high throughput screen for small molecules that induce DNA re-replication in SW480 colon adenocarcinoma cells. SW480 DNA re-replication, Hoechst DNA content imaging, 48 h. Potency, µM (top dose mostly 46.1 µM), for the others: at the highest dose re-replication activation, actives largely listed as activators. 1.8% of 340,000 active. AID 624297, 2012; further: % of control where 0% means no effect; nearly all actives have a fitted effect of over 55% in size
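Treated cells incubate 48 hr (37 C, 5% CO2), are stained 40 min with Hoechst, and nuclear fluorescence is enumerated; a rise in nuclei with high DNA signal marks re-replication.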
MCF10A rerep: A quantitative high throughput screen for small molecules that induce DNA re-replication in MCF 10a normal breast cells; MCF 10A DNA re-replication, Hoechst nuclear intensity, 48 h; Potency, µM (doses to about 46.1 µM), without a hit: top-dose activity, positive = re-replication, hits mostly activators; 2.9% of 350,000 active; AID 624296, 2012; further: % of control where 0% means no effect; nearly all actives have a fitted effect of over 50% in size
KB-3-1 tox: qHTS assay for MDR1-selective chemotherapeutics: Primary screen using the parental adenocarcinoma cell KB-3-1; KB-3-1 viability, CellTiter-Glo ATP luminescence, 72 h; AID 1347075, 2019; Potency, µM (top dose mostly 46.1 µM), most hits filed as cytotoxic; 1.4% of 400,000 active; further: on the % scale 0 is the no-effect control and ±100 the full control effect; nearly all actives have a fitted effect of over 60% in size
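Cytotoxicity in the drug-sensitive parental line KB-3-1 was scored as loss of CellTiter-Glo luminescence following 72 h incubation with compound. Values come from curve fitting of normalized concentration-response data.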
* marks the source's active call; other numbers are inactive results; [ ] = dose if it differs, or a comment. The list is not random: actives were taken first. Their share in the collection is about 5.8%. Unless noted, the call rests on the fitted dose curve; in most records, active means well fitted curve in the direction sought with a large enough effect; inconclusive means small, poorly fitted or top-dose-only effect, or another doubt; inactive means no such curve, though single readings can be large; an effect the other way counts as inactive or inconclusive. Potency means the concentration at half of the fitted maximal effect.

Screening Cc1cc(/C=N/NC(=O)c2ccoc2C)cc(C)c1O returned KB-V1 MDR tox inactive, PINK1 expr mod 0%, 12-LOX inh 18% and KB-3-1 tox inactive.
CC(C)CN1C(=O)CO[C@H](c2ccc(NC(=O)C3CCCC3)cc2)[C@H]1CO was read as 12-LOX inh 19%[176 µM].
Screening CCOC(=O)c1cc(CC)sc1NC(=O)c1cc([N+](=O)[O-])ccc1N1CCOCC1 returned KB-V1 MDR tox inactive, PINK1 expr mod 6%, 12-LOX inh 0%, SW480 rereplic 2.3µM*, MCF10A rerep inconclusive and KB-3-1 tox 1µM*.
COCCOC(=O)c1[nH]c2c(c1C)C(=O)CC(c1ccc(OC)c(OC)c1)C2 (configuration not stated) was read as KB-V1 MDR tox inactive, PINK1 expr mod 1%, 12-LOX inh 13%, SW480 rereplic -4%, MCF10A rerep 8% and KB-3-1 tox inactive.
`O=C(c1ccc2c(c1)OCCO2)C1CCN(C(=O)Nc2ccc(F)cc2)CC1` gave KB-V1 MDR tox 23µM*, PINK1 expr mod 1%, 12-LOX inh -19%, SW480 rereplic 13%, MCF10A rerep 4% and KB-3-1 tox inactive.
For Cc1cc(OCc2nn[nH]n2)c2c(C)c(C)c(=O)oc2c1 the results were 12-LOX inh -19%.
For NC1=NC(=O)/C(=C/c2c(OS(=O)(=O)c3ccc(Cl)cc3)ccc3ccccc23)S1 the results were KB-V1 MDR tox inactive, PINK1 expr mod 13µM*, 12-LOX inh -18%, SW480 rereplic inconclusive, MCF10A rerep 0% and KB-3-1 tox inactive.
For CC(O)(c1cccnc1)c1nc(-c2ccc3ccccc3c2)cs1 (configuration not stated) the results were KB-V1 MDR tox 6.5µM*, PINK1 expr mod -1%, 12-LOX inh -17% and KB-3-1 tox inconclusive.
For Cc1cccc(NC(=S)NC(C)CCc2ccccc2)c1 (configuration not stated) the results were KB-V1 MDR tox inactive, PINK1 expr mod inconclusive, 12-LOX inh 40µM*, SW480 rereplic 1%, MCF10A rerep 2% and KB-3-1 tox inactive.
`CCOC(=O)N1CCN(S(=O)(=O)c2ccc(C(=O)NNc3nc4ccc(Cl)cc4s3)cc2)CC1` gave KB-V1 MDR tox inactive, PINK1 expr mod 7%, SW480 rereplic inconclusive, MCF10A rerep inconclusive and KB-3-1 tox inconclusive.
COc1cc(/C=C/C(=O)c2ccc(C)cc2)ccc1OCC#N was read as KB-V1 MDR tox 15µM*, PINK1 expr mod -6%, 12-LOX inh -26%, SW480 rereplic 16µM*, MCF10A rerep inconclusive and KB-3-1 tox inconclusive.
`CN(C)c1ccc(C(=O)Nc2cnc3ccccc3c2)cc1` gave 12-LOX inh 40µM*.
For O=C(NNc1ncnc2c1cnn2-c1cccc(Cl)c1)c1ccco1 the results were KB-V1 MDR tox inactive, PINK1 expr mod 0%, 12-LOX inh -16%, SW480 rereplic 21µM*, MCF10A rerep inconclusive and KB-3-1 tox inactive.
For c1ccc(OCc2nn3c(CN4CCOCC4)nnc3s2)cc1 the results were 12-LOX inh 10µM*.
